Test results: PubChem BioAssay (EPA / NIEHS)
Calls of active or inactive are those of the source. How the source made its calls: active means hit-call score of the fitted dose curve at least 0.9, where 1 is the maximum; inactive means score below 0.9.

Legend:
Settings in all cases: mRNA level, 48 h; actives raise or lower the signal
[1] = read-out: ABC Transporter (ABCB11), ABCB11 (gene 8647); assay: LTEA_HepaRG_ABCB11: Life Technologies and Expression Analysis (LTEA) Assay for ABC Transporter (ABCB11) using HepaRG (AID 2283463)
Outline: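 HepaRG, 48 h exposure, 8-pt half-log CRC top 100 uM, 0.5% DMSO vehicle, duplicates. Readout: TaqMan qRT-PCR of ABCB11 mRNA, housekeeping-normalized (ACTB/GAPDH/POLR2A). Bidirectional fit vs DMSO baseline.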

[2] = read-out: ABC Transporter (ABCC2), ABCC2 (gene 1244); assay: LTEA_HepaRG_ABCC2: Life Technologies and Expression Analysis (LTEA) Assay for ABC Transporter (ABCC2) using HepaRG (AID 2283464)
Outline: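 qRT-PCR (TaqMan, Fluidigm array) read-out of ABCC2 mRNA, normalized to three housekeeping genes. Differentiated HepaRG cells were treated 48 h in serum-free induction medium with 8-point half-log series from 100 uM in 0.5% DMSO; curves fitted bidirectionally relative to DMSO.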

[3] = read-out: Broad substrate specificity ATP-binding cassette transporter ABCG2 (Homo sapiens) (UniProt Q9UNQ0); assay: LTEA_HepaRG_ABCG2: Life Technologies and Expression Analysis (LTEA) Assay for ABC Transporter (ABCG2) using HepaRG (AID 2283465)
Outline: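 HepaRG, 48 h exposure, 8-pt half-log series from 100 uM, 0.5% DMSO vehicle, duplicates. Readout: ABCG2 transcript by qRT-PCR (Fluidigm array), housekeeping-normalized; bidirectional curve fit relative to DMSO baseline.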

[4] = read-out: ATP-citrate lyase (ACLY), ACLY (gene 47); assay: LTEA_HepaRG_ACLY: Life Technologies and Expression Analysis (LTEA) Assay for ATP-citrate lyase (ACLY) using HepaRG (AID 2283466)
Outline: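 qRT-PCR readout of ACLY transcript after 48 h chemical treatment of HepaRG cells; expression normalized to three housekeeping genes. Eight-point half-log series, highest 100 uM, 0.5% DMSO vehicle. Gain or loss fitted against DMSO baseline.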

[5] = read-out: Peroxisomal acyl-coenzyme A oxidase 1 (ACOX1) gene, ACOX1 (gene 51); assay: LTEA_HepaRG_ACOX1: Life Technologies and Expression Analysis (LTEA) Assay for Peroxisomal acyl-coenzyme A oxidase 1 (ACOX1) gene using HepaRG (AID 2283467)
Outline: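 HepaRG, 48 h chemical exposure, 8-pt half-log series from 100 uM top, 0.5% DMSO vehicle, duplicates. Readout: ACOX1 mRNA by Fluidigm qRT-PCR, housekeeping-normalized; bidirectional fit vs DMSO baseline.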

[6] = read-out: Alkaline Phosphatase, Placental (ALPP) gene, ALPP (gene 250); assay: LTEA_HepaRG_ALPP: Life Technologies and Expression Analysis (LTEA) Assay for Alkaline Phosphatase, Placental (ALPP) gene using HepaRG (AID 2283468)
Outline: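 qRT-PCR readout of ALPP mRNA (Fluidigm TaqMan), normalized to ACTB/GAPDH/POLR2A, after 48 h chemical exposure of HepaRG cells; 8-point half-log series, top 100 uM, 0.5% DMSO vehicle. Bidirectional curve fit versus DMSO baseline.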

[7] = read-out: Bcl-2 (BAD) gene, BAD (gene 572); assay: LTEA_HepaRG_BAD: Life Technologies and Expression Analysis (LTEA) Assay for Bcl-2 (BAD) gene using HepaRG (AID 2283469)
Outline: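 HepaRG, 48 h exposure, 8-pt half-log curve from 100 uM in 0.5% DMSO, duplicates. Readout: TaqMan qRT-PCR for BAD mRNA, housekeeping-normalised (ACTB/GAPDH/POLR2A); gain or loss fitted against DMSO baseline.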

[8] = read-out: Bcl-2 (BAX) gene, BAX (gene 581); assay: LTEA_HepaRG_BAX: Life Technologies and Expression Analysis (LTEA) Assay for Bcl-2 (BAX) gene using HepaRG (AID 2283470)
Outline: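 Gene expression measured by Fluidigm qRT-PCR with three housekeeping genes for normalisation. HepaRG cells, plated 48 h beforehand, treated 48 h at up to 100 uM (8-point, half-log) in 0.5% DMSO. Bidirectional fitting versus DMSO.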

[9] = read-out: adenosine kinase (ADK) gene, ADK (gene 132); assay: LTEA_HepaRG_ADK: Life Technologies and Expression Analysis (LTEA) Assay for adenosine kinase (ADK) gene using HepaRG (AID 2283471)
Outline: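 ADK expression quantified by qRT-PCR, normalised to three housekeeping genes, after 48 h exposure of HepaRG cells to eight concentrations (top 100 uM, half-log steps, duplicate, 0.5% DMSO). Up- or down-regulation fitted relative to vehicle.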

[10] = read-out: Alpha-fetoprotein (AFP) gene, AFP (gene 174); assay: LTEA_HepaRG_AFP: Life Technologies and Expression Analysis (LTEA) Assay for Alpha-fetoprotein (AFP) gene using HepaRG (AID 2283472)
Outline: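 AFP transcript measured by TaqMan qRT-PCR with three housekeeping genes for normalization, after 48 h chemical treatment of HepaRG cells (top 100 uM, half-log steps, 0.5% DMSO). Gain or loss fitted against vehicle.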

BCL2L11 (gene 10018) = assay: LTEA_HepaRG_BCL2L11: Life Technologies and Expression Analysis (LTEA) Assay for Bcl-2 (BCL2L11) gene using HepaRG (AID 2283473)
Outline: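 HepaRG, 48 h exposure, 8-pt half-log series from 100 uM in 0.5% DMSO, duplicates; qRT-PCR (Fluidigm TaqMan) for BCL2L11, housekeeping-normalized; bidirectional curve fit relative to DMSO baseline.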

[11] = read-out: Apoptosis regulator Bcl-2 (Homo sapiens) (UniProt P10415); assay: LTEA_HepaRG_BCL2: Life Technologies and Expression Analysis (LTEA) Assay for Bcl-2 gene using HepaRG (AID 2283475)
Outline: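 qRT-PCR of BCL2 transcript, normalized to three housekeeping genes (ACTB, GAPDH, POLR2A), after 48 h chemical exposure of HepaRG cells; concentrations top 100 uM with half-log dilutions, 0.5% DMSO vehicle, duplicates; changes up or down fitted relative to vehicle.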

[12] = read-out: Bcl-2 (BID) gene, BID (gene 637); assay: LTEA_HepaRG_BID: Life Technologies and Expression Analysis (LTEA) Assay for Bcl-2 (BID) gene using HepaRG (AID 2283476)
Outline: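 Duplicate 48 h treatments of HepaRG cells in serum-free induction medium spanned 100 uM downward in half-log steps, 0.5% DMSO. Transcript change quantified by qRT-PCR against three housekeeping genes, fitted up or down versus DMSO.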

Caspase-3 (Homo sapiens) = Caspase-3 (Homo sapiens) (UniProt P42574); assay: LTEA_HepaRG_CASP3: Life Technologies and Expression Analysis (LTEA) Assay for cysteine-aspartic acid protease (CASP3) using HepaRG (AID 2283477)
Outline: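 HepaRG, 48 h exposure, 8 conc. (top 100 uM, half-log steps, duplicate), 0.5% DMSO vehicle; qRT-PCR of CASP3 transcript, housekeeping-normalised (ACTB/GAPDH/POLR2A); bidirectional curve fit vs DMSO baseline.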

[13] = read-out: Cytochrome P450 (CYP24A1), CYP24A1 (gene 1591); assay: LTEA_HepaRG_CYP24A1: Life Technologies and Expression Analysis (LTEA) Assay for Cytochrome P450 (CYP24A1) using HepaRG (AID 2283478)
Outline: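 qRT-PCR read-out: CYP24A1 transcript levels normalized to three housekeeping genes, bidirectional curve fits against 0.5% DMSO baseline. Human HepaRG cells treated 48 h with chemicals at eight concentrations from 100 uM in half-log steps.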

[14] = read-out: cysteine-aspartic acid protease (CASP8), CASP8 (gene 841); assay: LTEA_HepaRG_CASP8: Life Technologies and Expression Analysis (LTEA) Assay for cysteine-aspartic acid protease (CASP8) using HepaRG (AID 2283480)
Outline: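 qRT-PCR readout of CASP8 mRNA, normalized to three housekeeping genes, after 48 h chemical exposure of HepaRG cells; 8-point half-log series, top 100 uM, 0.5% DMSO vehicle. Bidirectional curve fitting against DMSO baseline.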

[15] = read-out: Cytochrome P450 (CYP2B6), CYP2B6 (gene 1555); assay: LTEA_HepaRG_CYP2B6: Life Technologies and Expression Analysis (LTEA) Assay for Cytochrome P450 (CYP2B6) using HepaRG (AID 2283481)
Outline: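 Read-out is CYP2B6 mRNA by TaqMan qRT-PCR, normalized to three housekeeping genes and fitted bidirectionally against 0.5% DMSO baseline. Human HepaRG cells received test chemicals for 48 h, top concentration 100 uM, half-log dilutions.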

[16] = read-out: Cytochrome P450 2C19 (Homo sapiens) (UniProt P33261); assay: LTEA_HepaRG_CYP2C19: Life Technologies and Expression Analysis (LTEA) Assay for CYP2C19 using HepaRG (AID 2283482)
Outline: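 HepaRG, 48 h chemical exposure, 8-pt half-log series from 100 uM in 0.5% DMSO, duplicates. Readout: CYP2C19 mRNA by TaqMan qRT-PCR, housekeeping-normalized. Bidirectional fit vs DMSO baseline; phenobarbital 1mM as induction control.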

[17] = read-out: Cytochrome P450 (CYP1A2), CYP1A2 (gene 1544); assay: LTEA_HepaRG_CYP1A2: Life Technologies and Expression Analysis (LTEA) Assay for Cytochrome P450 (CYP1A2) using HepaRG (AID 2283479)
Outline: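 HepaRG, 48 h exposure, top 100 uM, half-log 8-pt, 0.5% DMSO vehicle, duplicates. Readout: TaqMan qRT-PCR of CYP1A2 mRNA, housekeeping-normalized (ACTB/GAPDH/POLR2A). Gain/loss fit relative to DMSO baseline.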

[18] = read-out: Apolipoprotein A-V (APOA5) gene, APOA5 (gene 116519); assay: LTEA_HepaRG_APOA5: Life Technologies and Expression Analysis (LTEA) Assay for Apolipoprotein A-V (APOA5) gene using HepaRG (AID 2283474)
Outline: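 HepaRG, 48 h chemical exposure in serum-free induction medium, 8-pt half-log series (top 100 uM), 0.5% DMSO vehicle, duplicates. Readout: APOA5 mRNA by qRT-PCR, housekeeping-normalized; bidirectional fit vs DMSO baseline.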

Broad substrate specificity ATP-binding cassette transporter ABCG2 (Homo sapiens), sequence (Q9UNQ0 whole entry, looked up): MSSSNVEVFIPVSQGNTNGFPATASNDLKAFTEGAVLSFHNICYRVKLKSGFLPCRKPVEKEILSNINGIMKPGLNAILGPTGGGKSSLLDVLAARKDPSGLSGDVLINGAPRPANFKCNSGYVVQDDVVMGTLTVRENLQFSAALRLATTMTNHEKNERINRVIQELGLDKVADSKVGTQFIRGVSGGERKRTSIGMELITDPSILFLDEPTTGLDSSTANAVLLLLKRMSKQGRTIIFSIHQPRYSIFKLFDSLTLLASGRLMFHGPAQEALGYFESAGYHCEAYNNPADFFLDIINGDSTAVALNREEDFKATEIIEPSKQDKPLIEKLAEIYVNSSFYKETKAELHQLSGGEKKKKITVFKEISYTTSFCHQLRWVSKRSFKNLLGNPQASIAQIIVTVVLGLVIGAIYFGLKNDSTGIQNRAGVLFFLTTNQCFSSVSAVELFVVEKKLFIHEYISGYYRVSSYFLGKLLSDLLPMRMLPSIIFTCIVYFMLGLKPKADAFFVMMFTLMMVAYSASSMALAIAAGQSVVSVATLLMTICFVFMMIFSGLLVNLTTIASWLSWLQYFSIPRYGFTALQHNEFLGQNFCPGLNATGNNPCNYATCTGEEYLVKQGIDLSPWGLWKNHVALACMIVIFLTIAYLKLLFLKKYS
Cytochrome P450 2C19 (Homo sapiens), sequence (P33261 whole entry, looked up): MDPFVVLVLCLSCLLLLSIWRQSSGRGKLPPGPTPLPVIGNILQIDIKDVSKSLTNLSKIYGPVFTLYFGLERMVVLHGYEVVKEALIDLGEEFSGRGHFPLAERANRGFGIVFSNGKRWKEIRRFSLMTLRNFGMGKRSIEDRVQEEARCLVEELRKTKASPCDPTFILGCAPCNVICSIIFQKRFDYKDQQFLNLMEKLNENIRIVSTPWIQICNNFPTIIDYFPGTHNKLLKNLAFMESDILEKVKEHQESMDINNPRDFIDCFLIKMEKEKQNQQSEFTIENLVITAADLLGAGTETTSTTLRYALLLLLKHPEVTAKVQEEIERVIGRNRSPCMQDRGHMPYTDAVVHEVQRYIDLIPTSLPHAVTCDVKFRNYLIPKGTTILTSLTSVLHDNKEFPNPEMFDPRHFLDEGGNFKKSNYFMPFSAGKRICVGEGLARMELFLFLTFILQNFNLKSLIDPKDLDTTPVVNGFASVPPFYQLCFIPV
Apoptosis regulator Bcl-2 (Homo sapiens), sequence (P10415 whole entry, looked up): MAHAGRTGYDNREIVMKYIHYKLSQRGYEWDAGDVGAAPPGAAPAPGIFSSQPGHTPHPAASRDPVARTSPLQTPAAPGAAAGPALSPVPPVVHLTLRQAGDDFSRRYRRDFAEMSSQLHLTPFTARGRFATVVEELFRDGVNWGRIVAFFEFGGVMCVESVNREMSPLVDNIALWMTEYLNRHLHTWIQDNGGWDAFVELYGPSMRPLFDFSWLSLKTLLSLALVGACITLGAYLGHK
Caspase-3 (Homo sapiens), sequence (P42574 whole entry, looked up): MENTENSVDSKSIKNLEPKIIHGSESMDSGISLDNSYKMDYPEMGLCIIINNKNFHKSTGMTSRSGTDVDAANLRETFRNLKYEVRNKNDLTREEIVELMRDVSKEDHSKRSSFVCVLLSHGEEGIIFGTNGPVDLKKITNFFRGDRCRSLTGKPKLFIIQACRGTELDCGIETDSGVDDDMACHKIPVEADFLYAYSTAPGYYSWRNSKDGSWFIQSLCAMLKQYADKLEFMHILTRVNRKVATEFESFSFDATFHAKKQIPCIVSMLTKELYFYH

Q: For `O=C(O)c1[nH]n(-c2ccc(S(=O)(=O)O)cc2)c(=O)c1N=Nc1ccc(S(=O)(=O)O)cc1`, which outcome [1] is on record?
A: inactive

Q: What about the outcome [2] of the same compound?
A: inactive

Q: And the outcome [3]?
A: inactive

Q: And the outcome [4]?
A: inactive

Q: What about the outcome [5] of the same compound?
A: inactive

Q: What about the outcome [6] of the same compound?
A: inactive

Q: And the outcome [7]?
A: inactive

Q: What about the outcome [8] of the same compound?
A: inactive

Q: And the outcome [9]?
A: inactive

Q: And the outcome [10]?
A: inactive

Q: And the outcome (BCL2L11 (gene 10018))?
A: inactive

Q: What about the outcome [11] of the same compound?
A: inactive

Q: And the outcome [12]?
A: inactive

Q: What about the outcome (Caspase-3 (Homo sapiens)) of the same compound?
A: inactive

Q: And the outcome [13]?
A: inactive

Q: What about the outcome [14] of the same compound?
A: inactive

Q: What about the outcome [15] of the same compound?
A: inactive

Q: And the outcome [16]?
A: inactive

Q: For `Cc1ccc(-c2cc(C(F)(F)F)nn2-c2ccc(S(N)(=O)=O)cc2)cc1`, which outcome [1] is on record?
A: inactive

Q: And the AC50 [2]?
A: 85 µM (active)

Q: What about the outcome [3] of the same compound?
A: inactive

Q: And the AC50 [4]?
A: 89.6 µM (active)

Q: And the AC50 [5]?
A: 92.9 µM (active)

Q: What about the outcome [6] of the same compound?
A: inactive

Q: And the outcome [7]?
A: inactive

Q: What about the outcome [8] of the same compound?
A: inactive

Q: And the AC50 [9]?
A: 93.8 µM (active)

Q: What about the outcome [10] of the same compound?
A: inactive

Q: And the AC50 (BCL2L11 (gene 10018))?
A: 82.5 µM (active)

Q: And the outcome [11]?
A: inactive

Q: What about the outcome [12] of the same compound?
A: inactive

Q: And the outcome (Caspase-3 (Homo sapiens))?
A: inactive

Q: What about the outcome [13] of the same compound?
A: inactive

Q: What about the AC50 [17] of the same compound?
A: 15.8 µM (active)

Q: And the outcome [14]?
A: inactive

Q: And the AC50 [15]?
A: 90.2 µM (active)

Q: What about the AC50 [16] of the same compound?
A: 23.6 µM (active)

Q: Which outcome [1] does the source give for `CCCCC(CC)COC(=O)CCCCCCCC(=O)OCC(CC)CCCC` (configuration not stated) here?
A: inactive

Q: And the outcome [2]?
A: inactive

Q: And the outcome [3]?
A: inactive

Q: What about the outcome [4] of the same compound?
A: inactive

Q: And the outcome [5]?
A: inactive

Q: And the outcome [6]?
A: inactive

Q: What about the outcome [7] of the same compound?
A: inactive

Q: And the outcome [8]?
A: inactive

Q: And the outcome [9]?
A: inactive

Q: And the outcome [10]?
A: inactive

Q: And the outcome (BCL2L11 (gene 10018))?
A: inactive

Q: And the outcome [18]?
A: inactive

Q: And the outcome [11]?
A: inactive

Q: And the outcome [12]?
A: inactive

Q: What about the outcome (Caspase-3 (Homo sapiens)) of the same compound?
A: inactive

Q: And the outcome [13]?
A: inactive

Q: What about the outcome [17] of the same compound?
A: inactive

Q: And the outcome [14]?
A: inactive

Q: And the AC50 [15]?
A: 30.9 µM (active)

Q: What about the outcome [16] of the same compound?
A: inactive
